The record followed here is PubChem BioAssay.

Records with an inconclusive call do not appear. The source made the active and inactive calls.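 How the source made its calls, unless noted: active means Her2 level under about 52% in both replicate screens, with viability over 70% of control (limit read from the data); inconclusive means Her2 under the limit in one screen only, or viability under 70%; inactive means Her2 level above the set limit.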

The nature of test [1]: Her2 expression decrease, cell viability multiplex – SKBR3 breast tumor cells, AlphaScreen, ATP viability, primary screen (AID 461).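 On Her2 level: lower value means less Her2 protein in the cells.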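 On viability: percent of carrier control wells set as 100% viability.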 As to conditions: SKBR3 Her2 protein level, 18-24 h, measured here: SKBR3 viability, ATP luminescence, at 10 µM.
In test [2] the target is Receptor tyrosine-protein kinase erbB-2 (Homo sapiens) (UniProt P04626). The test is described as above. As to conditions: 18-24 h, at 10 µM, stronger effect = lower value.
Test [3] can be described thus: reduced viability of SK-BR-3 breast cancer cells – cell-based, 24 h, human, pilot screen (AID 572;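 active means viability at or below 10% of carrier control in both of two separate runs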;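 further: compound exposure lasted between 18 and 24 h rather than exactly 24 h; 100% = carrier-treated control wells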). The conditions noted are these: SK-BR-3 viability, CellTiter-Glo luminescence, at 10 µM, stronger effect = lower value.
Test [4] in a line: HUVEC growth inhibition – cell-based, human, primary screen (AID 575;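 active means viability at or below 30% in both replicate assays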;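 further: 100% = median of untreated cell wells with 0.1% DMSO on each plate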). The conditions noted are these: HUVEC proliferation, CellTiter-Glo luminescence, 72 h; at 10 µM; stronger effect = lower value.
A short description of test [5]: H69AR cell proliferation blockers – human, duplicate replicates, primary screen (AID 580;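 active means viability at or under a set limit in both replicates, limit being median viability minus 3 SD, cut at about 48% in these data, passing the limit was not always enough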;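 further: 100% = mean luminescence of untreated wells and 0% = no signal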). As to conditions: H69AR lung tumor cells viability, ATP luminescence, 72 h; at 10 µM; stronger effect = lower value.
The nature of test [6]: MRP1 drug-resistance reversers in H69AR cells – cell-based, doxorubicin co-treatment, pilot screen (AID 601;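 active means viability loss from added drug above about 55%, and viability with drug at most 40%, in both replicates, limit read from the data, passing the limit was not always enough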). The conditions noted are these: CellTiter-Glo, 72 h, at 10 µM; for differential viability (reversal): stronger effect = higher value.
Test [7] can be described thus: yeast transport mutant growth inhibition pilot in 384-well plates, post-Golgi transport modulator project (AID 636; in the data active means inhibition above about 31%). The conditions noted are these: absorbance 615 nm, about 18 h, stronger effect = higher value.
Test [8] in a line: growth suppression of yeast trafficking mutant, preliminary HTS, modulators of trafficking downstream of Golgi apparatus project, 1536-format plate, OD 615 nm (AID 637; in the data active means inhibition above about 30%). As to conditions: yeast transport mutant growth, absorbance 615 nm, 18 h; stronger effect = higher value.
A short description of test [9]: S. cerevisiae growth inhibition in permissive medium (OD615), pilot counter-assay for S. cerevisiae lifespan shortening project, permissive growth control (AID 705;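 active means growth inhibition above 25% in both replicates, a cutoff set 3 SD above the mean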). As to conditions: OD615, 24 h, at 10 µM, stronger effect = higher value.
A short description of test [10]: S. cerevisiae growth inhibition in restrictive medium, OD615, pilot screen, restrictive growth control, yeast lifespan reduction project (AID 706;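 active means growth inhibition above a set limit, 3 SD over mean compound inhibition, in both replicates, cut at about 43% in these data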;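 further: modified DeaD lifespan yeast strain shifted to restrictive glucose medium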). As to conditions: OD615, 48 h, at 10 µM, stronger effect = higher value.
Test [11] is described as follows: doxorubicin toxicity protection in MRP-1 cells – H69AR cells, CellTiter-Glo, duplicate, MRP-1 activator project, pilot screen (AID 807;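 active means viability increase at or above a cutoff of the median across tested compounds plus 3 SD, cut at about 8.5% in these data, passing the limit was not always enough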;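 further: compound pretreatment 18-22 h then 72 h combined with doxorubicin; 0% = doxorubicin alone and 100% = vehicle without doxorubicin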). As to conditions: H69AR viability with doxorubicin, CellTiter-Glo luminescence; at 10 µM; stronger effect = higher value.
Test [12] is described as follows: viability of HCT116 without oncogenic beta-catenin – human colon tumor cells, pilot screen (AID 823;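 active means cell viability at or below a set limit in both duplicate runs, the limit being the all-compound median minus 4 SD, cut at about 23% in these data, passing the limit was not always enough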;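 further: 0% = wells killed by 20 µM Hyamine and 100% = untreated DMSO cell wells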). As to conditions: HCT116 beta-catenin knockout viability, CellTiter-Glo, 60 h; at 10 µM; stronger effect = lower value.
The nature of test [13]: viability of PTEN-null HCT116 cells – cell-based, HCT116 clonal line, CellTiter-Glo, pilot screen (AID 824;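 active means viability at or below 27.92% in each of two runs, the all-compound median minus 4 SD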;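 further: 0% = 20 µM Hyamine control and 100% = vehicle cell control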). As to conditions: HCT116 PTEN-deleted viability, 60 h, at 10 µM, stronger effect = lower value.
Test [14] is described as follows: RAM pathway blockade in budding yeast – dse1pr::URA3 reporter, 5-FOA selection, pilot screen (AID 869;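 active means inhibition over a set limit, the all-compound mean plus 3 SD, in both replicate runs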;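 further: 0% = DMSO wells with no growth and 100% = 10 µM 1-NA-PP1 with full growth; RAM network block rescues cells from 5-FOA so hits raise OD615 growth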). The conditions noted are these: S. cerevisiae dse1pr::URA3 5-FOA growth, OD615, 2 d; at 10 µM; stronger effect = higher value; strain carries analog-sensitive mutant Cbk1 kinase.
The nature of test [15]: RAM signaling pathway blockade in yeast – S. cerevisiae, Pdr1DBD-CYC8 efflux-inhibited sensitized strain, primary screen (AID 1298;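 active means RAM network inhibition above 8.4% in each of two replicates, 3 SD over the compound average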;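 further: 0% = DMSO untreated cells without growth and 100% = 10 µM 1-NA-PP1 full growth; higher means more yeast growth rescued from 5-FOA killing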). As to conditions: S. cerevisiae cbk1-as DSE1-URA3 strain, 5-FOA growth OD615, 2 d; at 50 µM; stronger effect = higher value.
Setting [16] is: H69AR cells + 2 uM doxorubicin, measured here: viability with 2 uM doxorubicin, stronger effect = lower value.
The mark [17] stands for this setting: H69AR cells, compound alone cytotoxicity.

Sequence of Receptor tyrosine-protein kinase erbB-2 (Homo sapiens) (P04626 whole entry, looked up): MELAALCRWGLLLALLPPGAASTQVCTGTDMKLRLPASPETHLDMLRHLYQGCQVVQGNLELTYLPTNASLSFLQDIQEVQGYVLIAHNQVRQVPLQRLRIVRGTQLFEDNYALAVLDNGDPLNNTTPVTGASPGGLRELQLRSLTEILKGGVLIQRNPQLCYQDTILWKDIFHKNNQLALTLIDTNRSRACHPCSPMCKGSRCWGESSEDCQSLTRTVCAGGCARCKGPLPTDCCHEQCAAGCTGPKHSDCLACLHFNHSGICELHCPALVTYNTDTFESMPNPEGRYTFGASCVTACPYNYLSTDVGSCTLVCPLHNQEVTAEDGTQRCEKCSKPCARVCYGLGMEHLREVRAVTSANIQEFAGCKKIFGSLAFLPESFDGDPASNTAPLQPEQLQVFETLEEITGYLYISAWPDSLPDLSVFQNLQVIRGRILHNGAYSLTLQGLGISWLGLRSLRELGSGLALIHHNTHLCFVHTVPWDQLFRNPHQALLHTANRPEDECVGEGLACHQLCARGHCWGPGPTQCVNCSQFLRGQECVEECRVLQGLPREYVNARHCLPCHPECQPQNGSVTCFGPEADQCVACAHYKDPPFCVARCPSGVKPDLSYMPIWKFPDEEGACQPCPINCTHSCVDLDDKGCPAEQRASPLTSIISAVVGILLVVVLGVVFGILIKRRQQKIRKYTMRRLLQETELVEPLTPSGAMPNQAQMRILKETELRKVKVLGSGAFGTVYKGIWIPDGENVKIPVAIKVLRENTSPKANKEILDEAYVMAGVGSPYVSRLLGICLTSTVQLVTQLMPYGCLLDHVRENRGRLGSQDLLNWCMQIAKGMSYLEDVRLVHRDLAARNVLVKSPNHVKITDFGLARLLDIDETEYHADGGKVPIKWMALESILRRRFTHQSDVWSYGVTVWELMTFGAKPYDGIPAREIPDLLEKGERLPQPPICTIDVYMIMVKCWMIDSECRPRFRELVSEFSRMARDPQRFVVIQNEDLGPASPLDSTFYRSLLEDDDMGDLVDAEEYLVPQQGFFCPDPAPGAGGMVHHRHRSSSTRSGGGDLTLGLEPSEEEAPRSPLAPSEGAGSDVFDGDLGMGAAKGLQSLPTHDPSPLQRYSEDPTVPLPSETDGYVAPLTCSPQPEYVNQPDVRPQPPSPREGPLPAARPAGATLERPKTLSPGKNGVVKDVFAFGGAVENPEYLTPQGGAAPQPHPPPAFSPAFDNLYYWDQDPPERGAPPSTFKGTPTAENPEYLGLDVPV

`CC(=O)c1c(OC(=O)c2ccco2)c2ccccc2n1C`: the viability is 91% in [1]; 91% (inactive) in [3]; 74.6% (inactive) in test [4]; 75.3% (inactive) in test [5]; 83.8% in test [6] (setting [16]); 75.3% in [6] (setting [17]). The viability in test [12] was 75.1% (inactive); in test [13] it was 91.3% (inactive). Besides, in test [2], the Her2 level was 102% (inactive). Further, the differential viability (reversal) in test [6] (H69AR cells + 2 uM doxorubicin) was -8.43% (inactive). The inhibition in test [7] is -0.64% (inactive); in test [8], -8.83% (inactive); in test [14], 0.15% (inactive). Moreover, the growth inhibition was -14.2% (inactive) in [9] and -7.23% (inactive) in test [10]. Also, in test [11], the viability increase was -4.82% (inactive). For the same compound, the RAM network inhibition in test [15] was 1.13% (inactive).

`CCn1cc(SCC(=O)NCC2CCCO2)c2ccccc21` (stereo not drawn): the viability in [1] was 88%; in test [3], 88% (inactive); in test [4], 102% (inactive); in [5], 85.5% (inactive); in test [6] (setting [16]) it was 94.9%; in [6] (setting [17]) it was 85.5%. Moreover, the viability is 94.8% (inactive) in [12] and 99.9% (inactive) in test [13]. Besides, the Her2 level in [2] is 93.5% (inactive). The differential viability (reversal) in test [6] (H69AR cells + 2 uM doxorubicin) was -9.37% (inactive). Also, the figures for the inhibition in test [7], in test [8] and in test [14] were -4.67% (inactive), -0.5% (inactive) and 1.44% (inactive), respectively. Moreover, the growth inhibition in test [9] was 4.53% (inactive); in [10] it was -6.71% (inactive). The viability increase in test [11] was -1.64% (inactive). In [15], the RAM network inhibition was 4.96% (inactive).

As to `Cc1c(C(=O)OC2CCC(C)CC2)[nH]c2c1C(=O)CCC2` (stereo not drawn), the viability was 69.5% in [1]; 69.5% (inactive) in [3]; 87.6% (inactive) in [4]; 86.8% (inactive) in [5]; 91.2% in test [6] (setting [16]); 86.8% in [6] (setting [17]). The viability in [12] is 97.7% (inactive); in test [13], 92.9% (inactive). For the same compound, the Her2 level in [2] is 78% (inactive). In addition, in test [6] (H69AR cells + 2 uM doxorubicin), the differential viability (reversal) was -4.38% (inactive). Moreover, the figures for the inhibition in [7], in [8] and in test [14] were 5.07% (inactive), 1.97% (inactive) and 1.67% (inactive), respectively. Also, the growth inhibition is -11.8% (inactive) in test [9] and -6.09% (inactive) in test [10]. Moreover, the viability increase in test [11] is 2.52% (inactive). Moreover, the RAM network inhibition in test [15] is 3.39% (inactive).

Regarding `O=C(C1CCN(c2nnc(-n3cccc3)s2)CC1)N1CCOCC1`, the viability in test [1] was 84%; in test [3], 84% (inactive); in [4], 86.2% (inactive); in test [5], 87.5% (inactive); in [6] (setting [16]), 87.3%; in test [6] (setting [17]) it was 87.5%. Moreover, the viability in test [12] was 101% (inactive); in test [13], 96.7% (inactive). For the same compound, in [2], the Her2 level is 80% (inactive). For the same compound, the differential viability (reversal) in [6] (H69AR cells + 2 uM doxorubicin) is 0.17% (inactive). Also, the inhibition in test [7] was -5.2% (inactive); in [8], -1.67% (inactive); in [14], 1.83% (inactive). The values for the growth inhibition in [9] and in test [10] were -0.63% (inactive) and -1.73% (inactive), respectively. In addition, the viability increase in test [11] was 0.27% (inactive). Also, the RAM network inhibition in [15] was 6.37% (inactive).

`O=C(NCCN1C(=O)C2C3C=CC(C3)C2C1=O)N1CCCCC1` (stereo not drawn): the viability in test [1] is 122%; in test [3], 122% (inactive); in test [4], 100% (inactive); in test [5] it was 103% (inactive); in [6] (setting [16]) it was 96.5%; in test [6] (setting [17]) it was 103%. Also, the viability is 102% (inactive) in test [12] and 95.1% (inactive) in [13]. Further, in [2], the Her2 level was 112% (inactive). Moreover, the differential viability (reversal) in test [6] (H69AR cells + 2 uM doxorubicin) is 6.97% (inactive). In addition, the inhibition was 4.93% (inactive) in test [7], -4.83% (inactive) in test [8] and 2.13% (inactive) in [14]. Further, the results for the growth inhibition in [9] and in test [10] were -11.7% (inactive) and 0.245% (inactive), respectively. Further, the viability increase in test [11] was -0.67% (inactive). Also, the RAM network inhibition in [15] is 3.08% (inactive).

Regarding `CC(=O)Nc1ccc(N=Cc2ccc[nH]2)cc1`, the viability was 97.5% in [1]; 97.5% (inactive) in test [3]; 95.3% (inactive) in test [4]; 88.5% (inactive) in test [5]; 90% in test [6] (setting [16]); 88.5% in [6] (setting [17]). Moreover, the viability is 90.7% (inactive) in test [12] and 92.8% (inactive) in [13]. The Her2 level in test [2] was 87.5% (inactive). Further, in test [6] (H69AR cells + 2 uM doxorubicin), the differential viability (reversal) was -1.47% (inactive). Moreover, the inhibition was 1.28% (inactive) in [7], -5.5% (inactive) in test [8] and 0.435% (inactive) in [14]. Moreover, the values for the growth inhibition in [9] and in [10] were -11.4% (inactive) and -5.65% (inactive), respectively. Besides, in test [11], the viability increase was -1.9% (inactive). In addition, the RAM network inhibition in test [15] was 3.68% (inactive).

With `CCN(CC)c1ccc(NC(=O)c2nc3nc(C)cc(C(F)F)n3n2)cc1`, the viability in [1] was 122%; in [3] it was 122% (inactive); in test [4] it was 81.6% (inactive); in test [5] it was 84.4% (inactive); in [6] (setting [16]) it was 77.4%; in test [6] (setting [17]), 84.4%. In addition, the viability in test [12] is 95.2% (inactive); in [13], 88% (inactive). Also, the Her2 level in test [2] is 102% (inactive). For the same compound, the differential viability (reversal) in test [6] (H69AR cells + 2 uM doxorubicin) was 6.97% (inactive). Moreover, the inhibition is -3.6% (inactive) in test [7], 6.72% (inactive) in [8] and 0.83% (inactive) in [14]. The growth inhibition in [9] is -8.26% (inactive); in test [10] it was -10.5% (inactive). Also, the viability increase in test [11] was 0.23% (inactive). In addition, the RAM network inhibition in test [15] was 1.16% (inactive).

With `COC(=O)c1ccc(-n2nnnc2SCc2nn[nH]n2)cc1`, the viability in [1] is 77%; in test [3], 77% (inactive); in test [4] it was 107% (inactive); in test [5], 114% (inactive); in test [6] (setting [16]), 91.7%; in test [6] (setting [17]) it was 114%. Moreover, the viability was 106% (inactive) in test [12] and 100% (inactive) in test [13]. For the same compound, the Her2 level in test [2] was 135% (inactive). Further, the differential viability (reversal) in test [6] (H69AR cells + 2 uM doxorubicin) was 21.8% (inactive). In addition, the inhibition in [7] was 3.21% (inactive); in [8], -5.5% (inactive); in test [14], 0.965% (inactive). Further, the growth inhibition in test [9] is -0.675% (inactive); in test [10] it was 25.4% (inactive). In [11], the viability increase was 0.27% (inactive). Moreover, the RAM network inhibition in test [15] is -1.09% (inactive).

Take `COc1cc(/C=N/n2cnnc2)ccc1OCC(=O)N1CCOCC1`: the viability is 84% in [1]; 84% (inactive) in test [3]; 99.5% (inactive) in [4]; 93% (inactive) in test [5]; 99.6% in test [6] (setting [16]); 93% in test [6] (setting [17]). The viability was 104% (inactive) in test [12] and 98.9% (inactive) in test [13]. Besides, the Her2 level in [2] was 93.5% (inactive). The differential viability (reversal) in test [6] (H69AR cells + 2 uM doxorubicin) is -6.64% (inactive). Besides, the inhibition is -0.9% (inactive) in [7], -1.17% (inactive) in test [8] and 2.55% (inactive) in [14]. Moreover, the growth inhibition in test [9] is -6.31% (inactive); in [10], -6.25% (inactive). For the same compound, the viability increase in test [11] is -2.75% (inactive). Moreover, the RAM network inhibition in [15] is 6.03% (inactive).
